Consider 37 targets from the supplement of paper PMC12067093, “Discovery and optimisation of a covalent ligand for TRIM25 and its application to targeted protein ubiquitination” (Chemical Science, 2025).

Targets with the largest changes are over-represented here; the source holds about 21,000 in all.

Compound in this assay: CC1Cc2ccccc2N1C(=O)C1CCCN(C1)C(=O)CCl (mixture of isomers) [TRIM25 ligand 11 (diastereomer mixture)]
The assay is described as follows: probe-labelled cysteine peptide fold change vs DMSO (competition) (log2 fold change); higher = less target engagement (more negative = stronger competition). Particulars: THP-1, incubation time: 4 h.
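Also: competitive chemoproteomic profiling in live THP-1 cells with an iodoacetamide desthiobiotin (IA-DTB) probe, comparing probe-labelled peptide intensities in compound-treated cells against DMSO-treated controls.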

UniProt Q08211, sequence (Q08211 whole entry, looked up): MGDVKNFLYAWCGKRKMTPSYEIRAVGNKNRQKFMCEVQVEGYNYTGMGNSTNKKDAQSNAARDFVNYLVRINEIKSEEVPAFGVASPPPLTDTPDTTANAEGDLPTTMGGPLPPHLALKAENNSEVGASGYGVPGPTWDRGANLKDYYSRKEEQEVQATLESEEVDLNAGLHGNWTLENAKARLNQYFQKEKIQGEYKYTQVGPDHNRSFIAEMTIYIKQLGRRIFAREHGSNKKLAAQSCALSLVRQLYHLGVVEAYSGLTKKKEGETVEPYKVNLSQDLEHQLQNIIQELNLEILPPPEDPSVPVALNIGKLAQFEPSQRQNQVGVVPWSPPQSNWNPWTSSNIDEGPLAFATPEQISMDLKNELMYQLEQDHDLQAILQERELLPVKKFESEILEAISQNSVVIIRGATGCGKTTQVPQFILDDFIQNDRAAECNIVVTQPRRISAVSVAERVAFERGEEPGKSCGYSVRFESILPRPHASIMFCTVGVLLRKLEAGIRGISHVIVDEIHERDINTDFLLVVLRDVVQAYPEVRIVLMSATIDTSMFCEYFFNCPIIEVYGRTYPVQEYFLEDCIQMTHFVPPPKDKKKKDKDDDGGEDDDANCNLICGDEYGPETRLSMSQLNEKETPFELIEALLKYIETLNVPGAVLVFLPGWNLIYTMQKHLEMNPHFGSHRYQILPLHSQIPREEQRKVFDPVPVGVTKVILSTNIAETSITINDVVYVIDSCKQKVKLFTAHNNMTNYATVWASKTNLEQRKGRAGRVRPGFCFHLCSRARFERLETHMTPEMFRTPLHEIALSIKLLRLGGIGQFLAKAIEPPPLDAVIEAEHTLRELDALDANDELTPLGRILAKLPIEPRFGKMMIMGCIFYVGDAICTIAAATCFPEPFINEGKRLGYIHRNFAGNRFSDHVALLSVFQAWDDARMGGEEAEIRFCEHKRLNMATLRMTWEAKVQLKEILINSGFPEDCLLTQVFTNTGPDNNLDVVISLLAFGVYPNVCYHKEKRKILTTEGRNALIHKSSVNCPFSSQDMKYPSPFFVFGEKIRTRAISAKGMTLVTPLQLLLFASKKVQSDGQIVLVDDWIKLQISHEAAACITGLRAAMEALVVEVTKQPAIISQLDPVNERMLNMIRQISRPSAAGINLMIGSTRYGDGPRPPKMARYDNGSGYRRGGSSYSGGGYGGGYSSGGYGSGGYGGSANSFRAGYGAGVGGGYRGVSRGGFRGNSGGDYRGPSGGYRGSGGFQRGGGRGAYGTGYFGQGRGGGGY
UniProt P26232, sequence (P26232 whole entry, looked up): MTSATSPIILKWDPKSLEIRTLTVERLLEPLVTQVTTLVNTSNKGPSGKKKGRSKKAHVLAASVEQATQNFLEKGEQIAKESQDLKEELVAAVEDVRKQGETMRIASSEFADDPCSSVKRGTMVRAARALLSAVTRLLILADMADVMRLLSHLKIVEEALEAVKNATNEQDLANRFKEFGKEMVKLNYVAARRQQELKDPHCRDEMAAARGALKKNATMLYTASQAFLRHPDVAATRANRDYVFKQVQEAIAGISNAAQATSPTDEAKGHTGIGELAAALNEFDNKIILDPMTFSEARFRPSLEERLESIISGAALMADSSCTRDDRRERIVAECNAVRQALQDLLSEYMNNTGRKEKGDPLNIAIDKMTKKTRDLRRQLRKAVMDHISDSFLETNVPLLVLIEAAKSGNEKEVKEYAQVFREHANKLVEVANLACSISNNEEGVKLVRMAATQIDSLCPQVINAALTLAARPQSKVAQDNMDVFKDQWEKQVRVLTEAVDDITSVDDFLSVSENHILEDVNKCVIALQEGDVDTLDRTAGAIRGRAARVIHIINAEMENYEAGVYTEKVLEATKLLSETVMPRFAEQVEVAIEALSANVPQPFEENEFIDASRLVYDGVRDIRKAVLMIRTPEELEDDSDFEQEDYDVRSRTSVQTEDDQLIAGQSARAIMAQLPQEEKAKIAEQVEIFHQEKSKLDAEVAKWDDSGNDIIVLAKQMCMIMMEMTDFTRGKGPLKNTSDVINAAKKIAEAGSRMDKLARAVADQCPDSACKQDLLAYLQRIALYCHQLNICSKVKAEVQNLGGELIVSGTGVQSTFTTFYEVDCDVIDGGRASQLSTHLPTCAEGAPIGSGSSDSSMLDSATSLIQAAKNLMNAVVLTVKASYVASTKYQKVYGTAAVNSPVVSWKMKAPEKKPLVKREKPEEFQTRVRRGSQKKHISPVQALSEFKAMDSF
UniProt P31146, sequence (P31146 whole entry, looked up): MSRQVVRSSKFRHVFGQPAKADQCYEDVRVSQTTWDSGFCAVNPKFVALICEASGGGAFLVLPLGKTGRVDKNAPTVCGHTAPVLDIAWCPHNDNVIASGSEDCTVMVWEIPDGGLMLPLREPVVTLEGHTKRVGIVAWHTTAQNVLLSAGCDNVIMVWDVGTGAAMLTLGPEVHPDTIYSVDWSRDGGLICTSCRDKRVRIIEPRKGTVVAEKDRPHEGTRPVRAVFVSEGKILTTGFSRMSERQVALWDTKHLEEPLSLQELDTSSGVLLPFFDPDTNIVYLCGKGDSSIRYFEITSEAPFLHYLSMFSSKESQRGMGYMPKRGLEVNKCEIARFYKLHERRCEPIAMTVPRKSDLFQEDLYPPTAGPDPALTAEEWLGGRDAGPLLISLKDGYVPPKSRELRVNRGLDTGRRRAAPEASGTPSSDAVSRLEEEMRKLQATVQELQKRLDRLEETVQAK
UniProt Q8IY37, sequence (Q8IY37 whole entry, looked up): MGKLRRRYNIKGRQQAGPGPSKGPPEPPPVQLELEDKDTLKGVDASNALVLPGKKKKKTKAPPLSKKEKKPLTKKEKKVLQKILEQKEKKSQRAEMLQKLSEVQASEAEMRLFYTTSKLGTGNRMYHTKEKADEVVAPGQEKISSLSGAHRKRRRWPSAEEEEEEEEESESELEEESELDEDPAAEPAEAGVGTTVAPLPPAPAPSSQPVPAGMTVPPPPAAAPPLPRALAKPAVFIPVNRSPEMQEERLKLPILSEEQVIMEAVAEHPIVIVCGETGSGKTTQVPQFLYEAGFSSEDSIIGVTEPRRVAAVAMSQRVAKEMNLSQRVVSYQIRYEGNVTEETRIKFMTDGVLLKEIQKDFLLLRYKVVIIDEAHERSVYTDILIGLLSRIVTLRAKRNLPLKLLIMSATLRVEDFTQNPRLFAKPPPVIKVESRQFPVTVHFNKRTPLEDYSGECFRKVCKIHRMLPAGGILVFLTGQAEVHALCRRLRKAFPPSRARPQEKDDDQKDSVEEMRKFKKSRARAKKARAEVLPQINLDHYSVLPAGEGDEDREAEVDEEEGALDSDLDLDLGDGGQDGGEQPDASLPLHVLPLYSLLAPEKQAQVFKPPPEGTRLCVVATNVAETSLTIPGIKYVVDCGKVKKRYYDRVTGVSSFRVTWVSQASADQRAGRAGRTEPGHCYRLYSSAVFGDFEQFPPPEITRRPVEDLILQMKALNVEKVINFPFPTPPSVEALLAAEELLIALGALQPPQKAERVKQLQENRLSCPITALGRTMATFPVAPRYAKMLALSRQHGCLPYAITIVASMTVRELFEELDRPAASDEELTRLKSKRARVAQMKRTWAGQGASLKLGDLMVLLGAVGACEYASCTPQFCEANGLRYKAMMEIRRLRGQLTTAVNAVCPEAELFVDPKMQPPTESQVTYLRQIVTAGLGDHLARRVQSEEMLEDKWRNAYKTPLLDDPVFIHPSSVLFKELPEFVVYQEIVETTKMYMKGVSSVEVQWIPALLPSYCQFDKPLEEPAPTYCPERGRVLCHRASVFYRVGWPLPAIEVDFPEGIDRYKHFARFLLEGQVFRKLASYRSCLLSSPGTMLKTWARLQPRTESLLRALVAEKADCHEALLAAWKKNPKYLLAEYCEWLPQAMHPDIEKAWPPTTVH
UniProt Q99543, sequence (Q99543 whole entry, looked up): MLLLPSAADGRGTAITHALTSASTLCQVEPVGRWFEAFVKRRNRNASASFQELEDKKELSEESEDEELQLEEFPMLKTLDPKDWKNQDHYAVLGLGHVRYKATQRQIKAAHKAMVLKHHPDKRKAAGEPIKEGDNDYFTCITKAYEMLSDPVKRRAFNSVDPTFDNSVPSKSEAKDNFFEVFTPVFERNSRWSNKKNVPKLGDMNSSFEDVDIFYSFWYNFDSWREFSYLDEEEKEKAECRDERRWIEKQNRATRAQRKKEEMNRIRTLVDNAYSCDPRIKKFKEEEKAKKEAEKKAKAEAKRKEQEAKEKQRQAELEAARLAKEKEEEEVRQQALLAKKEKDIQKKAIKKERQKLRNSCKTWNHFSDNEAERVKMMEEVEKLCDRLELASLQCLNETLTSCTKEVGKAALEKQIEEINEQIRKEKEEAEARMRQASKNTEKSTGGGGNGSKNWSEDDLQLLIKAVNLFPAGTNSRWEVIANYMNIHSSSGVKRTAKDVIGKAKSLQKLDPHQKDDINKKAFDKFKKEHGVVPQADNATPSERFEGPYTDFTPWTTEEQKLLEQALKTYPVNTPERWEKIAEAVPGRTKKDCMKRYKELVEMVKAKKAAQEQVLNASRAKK
UniProt Q5QP82, sequence (Q5QP82 whole entry, looked up): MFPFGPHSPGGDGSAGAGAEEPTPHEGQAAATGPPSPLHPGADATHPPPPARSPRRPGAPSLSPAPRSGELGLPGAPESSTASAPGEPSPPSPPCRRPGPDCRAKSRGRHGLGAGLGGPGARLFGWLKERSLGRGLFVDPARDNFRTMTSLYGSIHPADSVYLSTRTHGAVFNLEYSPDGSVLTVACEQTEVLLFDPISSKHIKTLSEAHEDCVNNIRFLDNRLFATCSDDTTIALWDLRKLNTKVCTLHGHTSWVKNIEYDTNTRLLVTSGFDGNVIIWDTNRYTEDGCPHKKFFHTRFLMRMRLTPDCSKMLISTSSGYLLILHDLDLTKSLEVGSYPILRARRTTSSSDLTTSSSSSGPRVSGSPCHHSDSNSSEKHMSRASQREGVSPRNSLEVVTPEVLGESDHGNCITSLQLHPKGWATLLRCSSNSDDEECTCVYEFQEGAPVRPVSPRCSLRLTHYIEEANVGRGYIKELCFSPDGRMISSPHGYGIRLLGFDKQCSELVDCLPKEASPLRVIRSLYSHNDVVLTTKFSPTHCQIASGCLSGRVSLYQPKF

CTSZ_Q9UBR2_179_ECHAIR (UniProt Q9UBR2): the “probe-labelled cysteine peptide fold change” value is, setting by setting: (10 µM) -0.116; (50 µM) 0.567.
In the case of “CORO7_P57737_75_VAHLGCHSDLVTDLDFSPFDDFLLATGSADR (UniProt P57737)”, the “probe-labelled cysteine peptide fold change” value runs as follows: (10 µM) 0.031; (50 µM) 0.0305.
For “CUL4B_Q13620_297_CWQNHCR (UniProt Q13620)”, in that order: 0.0567 and 0.295.
As to “DOCK8_Q8NF50_590_IQFMCGEDASNAMPVIFGK (UniProt Q8NF50)”, the “probe-labelled cysteine peptide fold change” value runs as follows: (10 µM) -0.02; (50 µM) 0.209.
For “DHX15_O43143_774_IAPQYYDMSNFPQCEAKR (UniProt O43143)”, the “probe-labelled cysteine peptide fold change” value is, setting by setting: (10 µM) -0.432; (50 µM) -0.211.
With “CTR9_Q6PD62_196_TNPGCPAEVR (UniProt Q6PD62)”, the “probe-labelled cysteine peptide fold change” value is, setting by setting: (10 µM) -0.0355; (50 µM) 0.0417.
Turning to “DPYSL2_Q16555_133_SCCDYSLHVDISEWHK (UniProt Q16555)”, the “probe-labelled cysteine peptide fold change” value runs as follows: (10 µM) 0.131; (50 µM) -0.000105.
For “DIAPH1_O60610_964_LQFSEQVENIKPEIVSVTAACEELR (UniProt O60610)”, in that order: 0.176 and 0.06.
The corresponding values for “DLD_P09622_484_VCHAHPTLSEAFR (UniProt P09622)” are 0.111 and -0.123.
For “CRIP1_P50238_56_TLTSGGHAEHEGKPYCNHPCYAAMFGPK (UniProt P50238)”, in that order: -0.889 and -1.02.
For “CORO1A_P31146_332_RGLEVNKCEIAR (UniProt P31146)”, the “probe-labelled cysteine peptide fold change” value (10 µM) was -0.603 and the “probe-labelled cysteine peptide fold change” value (50 µM) is -0.342.
The corresponding values for “DENND4B_O75064_180_GEGTPHTYCR (UniProt O75064)” are 0.0109 and 0.131.
With “CPNE2_Q96FN4_265_DSVPLEFECINPK (UniProt Q96FN4)”, the “probe-labelled cysteine peptide fold change” value is -0.22 (10 µM) and -0.165 (50 µM).
For “DCAF10_Q5QP82_412_NSLEVVTPEVLGESDHGNCITSLQLHPK (UniProt Q5QP82)”, the “probe-labelled cysteine peptide fold change” value (10 µM) was found to be 0.152 and the “probe-labelled cysteine peptide fold change” value (50 µM) was -0.291.
For “CRYBG1_Q9Y4K1_1404_ISSVQPICLDSFTGPR (UniProt Q9Y4K1)”, in that order: 0.199 and -0.0158.
For “DYNC1H1_Q14204_4644_GVAVLCTE (UniProt Q14204)”, in that order: 0.0055 and 0.0643.
The corresponding values for “DENND3_A2RUS2_1094_DTSTSFLAFQLLPEEEQLWAACAGR (UniProt A2RUS2)” are 1.22 and -0.0979.
“DHX9_Q08211_608+612_KDKDDDGGEDDDANCNLICGDEYGPETR (UniProt Q08211)”: the “probe-labelled cysteine peptide fold change” value is -0.128 (10 µM) and -0.345 (50 µM).
The corresponding values for “DNAJC2_Q99543_276_TLVDNAYSCDPR (UniProt Q99543)” are -0.0127 and -0.0992.
As to “CPSF4_O95639_162_RVICVNYLVGFCPEGPSCK (UniProt O95639)”, the “probe-labelled cysteine peptide fold change” value was -0.292 (10 µM) and 0.0715 (50 µM).
The corresponding values for “CUL2_Q13617_103_GADYMDCLYR (UniProt Q13617)” are 0.191 and 0.129.
The corresponding values for “DNMT1_P26358_580_HAQFVVEQVESYDEAGDSDEQPIFLTPCMR (UniProt P26358)” are 0.0642 and 0.604.
The corresponding values for “CTNNA2_P26232_792_IALYCHQLNICSK (UniProt P26232)” are -0.0111 and 0.118.
Turning to “DYNC1LI2_O43237_104_CNVWILDGDLYHK<|>DYNC1LI1_Q9Y6G9_117_CNVWILDGDLYHK (UniProt Q9Y6G9+O43237)”, the “probe-labelled cysteine peptide fold change” value reads like this: (10 µM) -0.0068; (50 µM) 0.0237.
For “CSTF2_P33240_62_GYGFCEYQDQETALSAMR (UniProt P33240)”, in that order: -0.512 and -0.471.
For “DHX37_Q8IY37_616_LCVVATNVAETSLTIPGIK (UniProt Q8IY37)”, in that order: -0.0366 and 0.0989.
With “CTSB_P07858_93_EQWPQCPTIK (UniProt P07858)”, the “probe-labelled cysteine peptide fold change” value is, setting by setting: (10 µM) -0.026; (50 µM) -0.172.
On to “DUSP3_P51452_171_EIGPNDGFLAQLCQLNDR (UniProt P51452)”, for which the “probe-labelled cysteine peptide fold change” value reads like this: (10 µM) -0.408; (50 µM) -0.0736.
For “DENR_O43583_44_VLYCGVCSLPTEYCEYMPDVAK (UniProt O43583)”, in that order: -0.0798 and -0.0802.
“COX6B1_P14854_54_GGDISVCEWYQR (UniProt P14854)”: the “probe-labelled cysteine peptide fold change” value is -0.188 (10 µM) and -0.269 (50 µM).
The corresponding values for “DHX30_Q7L2E3_286_LSTLTLLWPCPMTFVAK (UniProt Q7L2E3)” are -0.558 and -0.944.
The corresponding values for “DAZAP1_Q96EP5_63_DPNCVGTVLASR (UniProt Q96EP5)” are 0.186 and 0.402.
The corresponding values for “DLEC1_Q9Y238_256_LEDSCR (UniProt Q9Y238)” are 0.892 and 0.979.
Regarding “DIDO1_Q9BTC0_455_CGAQAGIK (UniProt Q9BTC0)”, the “probe-labelled cysteine peptide fold change” value reads like this: (10 µM) -0.117; (50 µM) -0.185.
For “DCTN4_Q9UJW0_280_CEHNLSKPEFNPTSIK (UniProt Q9UJW0)”, in that order: 0.246 and 0.175.
The corresponding values for “DDX21_Q9NR30_539_TGVCICFYQHK (UniProt Q9NR30)” are -0.0402 and -0.0081.
For “DDX17_Q92841_166+199_GGDVCPKPVFAFHHANFPQYVMDVLMDQHFTEPTPIQCQGFPLALSGR (UniProt Q92841)”, in that order: -0.612 and -0.604.
